Measurements published in PubChem BioAssay (NCI).
Compounds without any hit were thinned out: in the full panel of roughly 83,000, 20% have a hit.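 Assay: single dose, 48 h. Readout: percent growth (0 = no net growth; negative = cell death). Active: <10.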 Unmarked numbers belong to inactive results. Activity calls are given as the source filed them.

These compounds were tested on MDA-MB-468 breast (assay: NCI-60 one-dose screen, 48 h (100 = growth as untreated, 0 = no growth, -100 = all killed)). Conditions: 10 µM unless noted.

Row | Structure (SMILES) | growth
1 | CCN1CCN(CC(=O)N2c3cccc4cccc(c34)N(C(=O)CN3CCN(CC)CC3)C2c2cn(-c3ccccc3)nc2-c2cccc([N+](=O)[O-])c2)CC1 | -47.8% (active)
2 | Cc1cc(NCCN(C(C)C)C(C)C)nc(/N=C(\N)Nc2ccc(Cl)c(C(F)(F)F)c2)n1 | -98.6% (active)
3 | Cn1c(=O)c2[nH]c(NN)nc2n(C)c1=O | 122%
4 | CO[C@H]1CC(c2ccc[nH]2)=N[C@]12O[C@@H](C)C[C@@H]1CCCCCCCc3ccc([nH]3)[C@H]12 | 1.37% (active)
5 | COC(=O)Nc1nc2ccc(C3(c4ccc(F)cc4)OCCO3)cc2[nH]1 | 23.3%
6 | C=C1c2c(C)nn(-c3ccc(S(N)(=O)=O)cc3)c2N(C)C23CC1C1(C)c4c(C)nn(-c5ccc(S(N)(=O)=O)cc5)c4N(C)C(C)(CC12)C3 (stereo unspecified) | 0.632% (active)
7 | CCNC(=O)C#Cc1ccc2c(C(=Nc3ccc(CN(C)C)cc3)c3ccccc3)c(O)[nH]c2c1 | 17.2%
8 | CC(C)=CCC/C(C)=C/CC/C(C)=C/CSC[C@H](NC(=O)CCCCCN1CCN(C)CC1)C(=O)NC1CCCCCC1 | 48.2%
9 | COc1cc(CN2CCO[C@H](COc3cccc(F)c3)C2)ccc1Cl | 11.4%
10 | COc1cc2c(cc1OC)C(=O)/C(=C/c1cc(C)c(O)c(C)c1)S2 | 11.4%
11 | O=C(C[n+]1cccc(Br)c1)c1ccc2c(c1)CCCC2 | 94%
12 | COc1ccc(/C=N/NC(=O)c2ccc(-n3cc(-c4ccccc4)nn3)cc2)cc1OC | 101%
13 | Cc1ccc(S(=O)(=O)N2CCCN(c3nc(-c4ccccc4)nc4nc(-c5ccccc5)oc34)CC2)cc1 | 109%
14 | COc1ccc2nc(-c3cc(-c4cc(OC)c(OC)c(OC)c4)n[nH]3)[nH]c2c1 | -8.59% (active)
15 | CC1CCN(S(=O)(=O)c2ncsc2-c2ccccc2)CC1 | 94.4%
16 | COc1cc(/C=C/C(=O)c2ccc(NC(=O)CN3CCN(c4cc5c(cc4F)c(=O)c(C(=O)O)cn5C4CC4)CC3)cc2)cc(OC)c1OC | -1.82% (active)
17 | O=C(O)C1CSC(c2ccccc2)N1 (stereo unspecified) | 96.7%
18 | CCOc1ccc(I)cc1 | 105%

Row | Structure (SMILES) | growth
19 | O=c1[nH]c2ccc(Br)cc2c2c1C(c1ccc(Cl)cc1)c1c(ncn3nc(-c4ccco4)nc13)O2 (stereo unspecified) | 85.9%
20 | C#CCOc1ccccc1C(OC(=O)c1ccccc1)C(=O)NC(C)(C)C(C)(C)C (stereo unspecified) | 80.5%
21 | CC(=O)[C@@H]1CC[C@]2(C(=O)n3ccnc3)CC[C@]3(C)[C@H](CC[C@@H]4[C@@]5(C)Cc6c([nH]c7ccccc67)C(C)(C)[C@@H]5CC[C@]43C)[C@@H]12 | 90.8%
22 | CCSc1ccc([C@@H]2[C@@H](N)C(=O)N2c2cc(OC)c(OC)c(OC)c2)cc1 | 17%
23 | COC(=O)c1ccc2[nH]c(O)c(C(=Nc3ccc(N(C)C(=O)CN4CCN(C)CC4)cc3)c3ccc(N)cc3)c2c1 | 62%
24 | CCCCCCCCCCCC1=NC(C)(C)CN1C(C)(C)CO | -16% (active)
25 | Clc1ccccc1Nc1nnc(-c2ccncc2)s1 | 110%
26 | CC12CCC(C(=O)CC1=O)C2(C)C (stereo unspecified) | 99.3%
27 | NC[C@H](O)c1ccc(O)c(O)c1 | 111%
28 | COc1ccc(-c2nc(Cl)c3c(C)nn(-c4ccc(F)cc4)c3n2)cc1 | 105%
29 | O=C(Cc1ccc(/C=C/C(=O)c2nccs2)cc1)Nc1ccccc1 | 91.7%
30 | O=C1/C(=C/c2ccccc2F)CN(C(=O)C(Cl)Cl)C/C1=C\c1ccccc1F | -32.4% (active)
31 | Cn1c2c(cc(S(=O)(=O)c3ccccc3)c1=O)CCc1c-2cnn1-c1ccc(Cl)cc1 | -43% (active)
32 | C=CCNCCCN1C(=O)c2ccc3c4c(ccc(c24)C1=O)C(=O)N(CCCNCC=C)C3=O | -88.5% (active)
33 | COc1cccc(C2=NN3C(C2)c2cc(Br)cc(OC)c2OC32CCN(Cc3ccccc3)CC2)c1 (stereo unspecified) | 96.4%
34 | NC(N)=N/N=C/c1cccc(Br)c1 | 87%
35 | CCOC(=O)c1cc(C(=O)c2ccc(OC)cc2)n2ccc(/C=C/c3cc[n+](CC(=O)c4ccc(OC)cc4)cc3)cc12 | -38.2% (active)
36 | Cc1cc(C)c(S(=O)(=O)/N=c2/n(-c3ccccc3)nc3n2CCN3C2=NCCN2)c(C)c1 | 30%
